miR-21 reporter: qHTS Assay for Modulators of miRNAs and/orActivators of miR-21; AID 2288, 2010; 340,000 tested, under 10 active; Potency, µM (highest dose often 38.3 µM), without a hit: at the highest dose activity change, positive = activation, hits mostly activators; HeLa miR-21 FLuc reporter, luciferase, 48 h;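 further: % of control where 0% means no effect; miR-21 action dims this reporter so a rising signal means less miR-21 action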
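Compounds were titrated across several concentrations (up to approximately 40 uM) and incubated 48 hours with HeLa miR-21-FLuc reporter cells (miR-21 target sequence downstream of FLuc, endogenous miR-21). Readout was firefly luciferase luminescence after lytic detection reagent.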
ClpP mod: qHTS Assay for Activators of ClpP; ATP-dependent Clp protease proteolytic subunit (Bacillus subtilis (strain 168)), P80244; purified B. subtilis ClpP, FRET peptide cleavage, 20 min; Potency, µM (titrated, usually from 57.5 µM), inactives show at the highest dose activity change, negative = active; 1.9% of 340,000 active; active means well fitted falling curve with a large enough effect; inconclusive means small, poorly fitted or top-dose-only effect; inactive means no such curve, though single readings can be large or run the other way; further: potency means the concentration at half of the fitted maximal effect; the source files actives as falling curves though it sought activators and does not explain the sign; nearly all actives have a fitted effect of over 65% in size
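FRET quenching reversal measured ClpP activation: 10 microg/mL B. subtilis ClpP at pH 8 with the FRET-FV decapeptide, read at 430 nm after 320 nm excitation. The 20-min minus 0-min signal was scaled between DMSO/no-enzyme wells and ADEP (5.8 microM final).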
Nrf2 activator: qHTS of Nrf2 Activators | AREc32 ARE-luciferase reporter (MCF7-derived line), luminescence, 24 h | Potency, µM (doses to about 46.1 µM), inactives show top-dose activation, most hits filed as activators | 0.31% of 410,000 active | AID 624171, 2012; further: potency means the concentration at half of the fitted maximal effect; % of control where 0% means no effect; nearly all actives have a fitted effect of over 65% in size
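Each well held 1000 AREc32 cells, which were incubated with compound for 24 hr at 37 deg C after overnight attachment, and ARE reporter activity was quantified by firefly luciferase luminescence.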
TCR act: Activators of T cell receptors: qHTS campaign. primary human leukocytes, anti-CD3, IL-2 HTRF, 48 h. Potency, µM (highest dose often 9.22 µM), inactives show at the top dose activation of IL-2 secretion, hits mostly activators. 330,000 tested, under 10 active; further: % of control where 0% means no effect
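1) Mix primary human leukocytes, a-CD3 beads and compound. 2) Incubate 48 hr. 3) Add HTRF IL-2 reagents (a-IL-2-K, a-IL-2-d2).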
A549 tox: Nrf2 qHTS screen for inhibitors: counterscreen for cytotoxicity. 0.16% of 390,000 active. Potency, µM (top dose mostly 46 µM), for the others: top-dose activity change, negative = cytotoxicity, most hits filed as inhibitors. A549 ARE-Fluc cells, CellTiter-Fluor viability, 18-24 h. AID 504648, 2011; further: potency means the concentration at half of the fitted maximal effect; on the % scale 0 is the no-effect control and ±100 the full control effect
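A549 ARE_Fluc cells in 5% FBS OPTI-MEM were exposed to compounds in concentration-response for 18-24 h at 37 deg C. Viability was read by CellTiter-Fluor fluorescence (Ex 405/Em 525) after 30 min, before the luciferase read.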
Nrf2 inh: Nrf2 qHTS screen for inhibitors; A549 ARE-Fluc reporter, luciferase luminescence, 18-24 h; Potency, µM (titrated, usually from 46 µM), without a hit: at the highest dose activity change, negative = inhibition, actives largely listed as inhibitors; 2.1% of 360,000 active; further: potency means the concentration at half of the fitted maximal effect; on the % scale 0 is the no-effect control and ±100 the full control effect; nearly all actives have a fitted effect of over 60% in size
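A549 ARE_Fluc cells (5000/well, 5% FBS OPTI-MEM) pre-incubated 2 h, then treated with compounds 18-24 h at 37C/5% CO2 in concentration-response. CellTiter-Fluor viability read first; BugLite luciferase luminescence after 15 min at room temperature gives Nrf2 activity.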
Starred values were filed as active, the others as inactive; [ ] = another dose, or the depositor's remark. Hits are enriched below; roughly 3.7% of the tested compounds scored in any of these assays. Unless noted, the call rests on the fitted dose curve; in most records, active means well fitted curve in the direction sought with a large enough effect; inconclusive means small, poorly fitted or top-dose-only effect, or another doubt; inactive means no such curve, though single readings can be large; an effect the other way counts as inactive or inconclusive.

`O=C(COc1ccc2c3c(c(=O)oc2c1)CCC3)N1CCN(c2ccc(F)cc2)CC1` gave miR-21 reporter 4%, ClpP mod 3%, Nrf2 activator 3%, TCR act -2%, A549 tox -3% and Nrf2 inh 23µM*.
Screening Fc1cccc(-c2cc3nc4c(c(N5CCC6(CC5)OCCO6)n3n2)CCCC4)c1 returned miR-21 reporter -45%, ClpP mod 28µM*, Nrf2 activator 16%, TCR act -7%, A549 tox -4% and Nrf2 inh 14%.
`S=C(Nc1ccc(Nc2ccccc2)cc1)Nc1ccccn1` gave miR-21 reporter 8%, Nrf2 activator 3%, TCR act 6%, A549 tox inconclusive and Nrf2 inh 21µM*.
`CSc1ccc(CCNC(=O)c2ccc(-n3c(C)cc4c3CCCC4)cc2)cc1` gave miR-21 reporter 28%, ClpP mod -8%, Nrf2 activator 21%, A549 tox -1% and Nrf2 inh -22%.
`CN1C[C@@H](CO)O[C@@H](n2cnc3c(N4CCOCC4)ncnc32)C1` gave ClpP mod -1% and Nrf2 activator 0%.
For O=C(c1cccc(F)c1)N1CCN(c2cc(N3CCCCC3)c(F)cc2[N+](=O)[O-])CC1 the results were miR-21 reporter 0%, ClpP mod 0%, Nrf2 activator 0%, TCR act 3%, A549 tox inconclusive and Nrf2 inh 21µM*.
Screening COC(=O)C1=CN(Cc2cccs2)C=C(C(=O)OC)C1c1cccc(OC)c1OC returned miR-21 reporter -9%, ClpP mod 32µM*, Nrf2 activator -1%, TCR act 4%, A549 tox -1% and Nrf2 inh 7%.
Cc1noc(C)c1-c1ccc2ncnc(NCc3ccc(Br)cc3)c2c1 was read as A549 tox 4% and Nrf2 inh -63%.
Screening COC(=O)c1coc(-c2ccc(OC)cc2)c1C(=O)OC returned miR-21 reporter -43%, ClpP mod 32µM*, Nrf2 activator 6%, TCR act 3%, A549 tox -4% and Nrf2 inh 14%.
`ClCc1nc2ccccc2c2ccccc12` gave miR-21 reporter 21%, Nrf2 activator 3%, TCR act -2%, A549 tox -2% and Nrf2 inh -7%.
For O=S1(=O)N=C(Oc2ccccc2C(F)(F)F)c2ccccc21 the results were A549 tox 3% and Nrf2 inh inconclusive.
For CCN(CC)CCNCC1C(=O)O[C@@H]2C[C@@]3(C)CCC[C@H](C)C3=C[C@H]12 (some centres not stated) the results were miR-21 reporter 16%, ClpP mod -2%, Nrf2 activator 11µM*, TCR act -1%, A549 tox 1% and Nrf2 inh -11%.
`CN(C)C(=O)COC(=O)c1ccccc1OCC(=O)Nc1ccc(Br)cc1` gave ClpP mod -2%.
For O=S(=O)(Nc1cccc2cccnc12)C1CC1 the results were A549 tox 1% and Nrf2 inh -19%.

High-throughput results (PubChem)
